Test results from PubChem BioAssay AID1159580 (chemical genetic matrix, 2015).
About 2,000 (36%) of roughly 5,500 compounds were called active. Another 18% or so got no clear call; they are omitted. Rule as the data show it: active = normalized growth mostly below about 0.91 (no sharp cut-off); inconclusive = no clear call, values can overlap the other calls; inactive = mostly above about 0.92. The list shows a part of the results.

Assay: chemical genetic growth profiling, strain panel (AID 1159580);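 also: tested at 20 µM; growth read once vehicle control cultures reached saturation at 30 °C; 1 = growth at the plate median or of vehicle wells; lower values mean less growth of the strain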
Details: growth OD
[1] = S. cerevisiae deletion strains, locus YDR150W, strain NUM1, stronger effect = lower value
[2] = S. cerevisiae deletion strains, locus YJR075W, strain HOC1, stronger effect = lower value
[3] = S. cerevisiae deletion strains, locus YMR307W, strain GAS1, stronger effect = lower value
[4] = S. cerevisiae deletion strains, locus YNL153C, strain GIM3, stronger effect = lower value
[5] = S. cerevisiae deletion strains, locus YNL322C, strain KRE1, stronger effect = lower value
[6] = S. cerevisiae deletion strains, locus YDL101C, strain DUN1, stronger effect = lower value
[7] = S. cerevisiae deletion strains, locus YHR030C, strain SLT2, stronger effect = lower value

Measured: normalized growth

N#CC(Cc1ccc(O)c(O)c1)C(=O)N1CCc2ccccc21 (centres undefined)
inactive: S. cerevisiae deletion strains, locus YAL040C, strain CLN3, stronger effect = lower value 0.961 | S. cerevisiae deletion strains, locus YCL061C, strain MRC1 (second series), stronger effect = lower value 0.986 | [1] 0.997 | S. cerevisiae deletion strains, locus YDR363W, strain ESC2, stronger effect = lower value 0.97 | S. cerevisiae deletion strains, locus YER002W, strain NOP16, stronger effect = lower value 1.01 | [2] 0.995 | [3] 0.986 | S. cerevisiae deletion strains, locus YNL128W, strain TEP1, stronger effect = lower value 0.996 | [4] 0.977 | S. cerevisiae deletion strains, locus YNL175C, strain NOP13, stronger effect = lower value 0.999 | S. cerevisiae deletion strains, locus YNL197C, strain WHI3, stronger effect = lower value 1.02 | S. cerevisiae deletion strains, locus YNL224C, strain SQS1, stronger effect = lower value 0.994 | [5] 0.952 | S. cerevisiae deletion strains, locus YOR083W, strain WHI5 (second series), stronger effect = lower value 0.965

Cc1c(C(=O)O)cc(-c2ccccc2)n1-c1ccccc1
inactive: S. cerevisiae deletion strains, locus YAL013W, strain DEP1, stronger effect = lower value 0.988 | S. cerevisiae deletion strains, locus YBR229C, strain ROT2, stronger effect = lower value 1.01 | [6] 1 | [1] 0.892 | S. cerevisiae deletion strains, locus YEL061C, strain CIN8, stronger effect = lower value 0.941 | S. cerevisiae deletion strains, locus YGR078C, strain PAC10, stronger effect = lower value 0.999 | S. cerevisiae deletion strains, locus YHR087W, strain rtc3, stronger effect = lower value 0.985 | S. cerevisiae deletion strains, locus YJL187C, strain SWE1, stronger effect = lower value 0.988 | S. cerevisiae deletion strains, locus YJR043C, strain POL32, stronger effect = lower value 0.999 | [2] 0.959 | S. cerevisiae deletion strains, locus YKL190W, strain CNB1, stronger effect = lower value 0.975 | S. cerevisiae deletion strains, locus YLR058C, strain SHM2 (second series), stronger effect = lower value 1.01 | S. cerevisiae deletion strains, locus YML094W, strain GIM5, stronger effect = lower value 0.945 | S. cerevisiae deletion strains, locus YMR219W, strain ESC1, stronger effect = lower value 0.998 | S. cerevisiae deletion strains, locus YMR263W, strain SAP30, stronger effect = lower value 0.981 | [4] 0.952 | S. cerevisiae deletion strains, locus YNL298W, strain CLA4 (second series), stronger effect = lower value 0.869 | [5] 1 | S. cerevisiae deletion strains, locus YNR030W, strain Alg12, stronger effect = lower value 0.923 | S. cerevisiae deletion strains, locus YOL006C, strain TOP1, stronger effect = lower value 0.85 | S. cerevisiae deletion strains, locus YPL055C, strain LGE1, stronger effect = lower value 0.865 | S. cerevisiae deletion strains, locus YPL241C, strain CIN2, stronger effect = lower value 0.907 | S. cerevisiae strains, strain wild type, stronger effect = lower value 0.987
active: [7] 0.613 | S. cerevisiae deletion strains, locus YLR039C, strain RIC1, stronger effect = lower value 0.674 | S. cerevisiae deletion strains, locus YLR085C, strain ARP6, stronger effect = lower value 0.654 | S. cerevisiae deletion strains, locus YLR262C, strain YPT6, stronger effect = lower value 0.66 | [3] 0.467 | S. cerevisiae deletion strains, locus YPR135W, strain CTF4, stronger effect = lower value 0.64

Cc1c(C(=O)N2CCCCC2)cc(-c2ccccc2)n1-c1ccccc1
active: [7] 0.676 | S. cerevisiae deletion strains, locus YLR113W, strain HOG1, stronger effect = lower value 0.787 | S. cerevisiae deletion strains, locus YPL256C, strain CLN2, stronger effect = lower value 0.8
inactive: S. cerevisiae deletion strains, locus YAR019C, strain CDC15, stronger effect = lower value 0.964 | S. cerevisiae deletion strains, locus YBL105C, strain PKC1, stronger effect = lower value 0.975 | S. cerevisiae deletion strains, locus YBR135W, strain CKS1, stronger effect = lower value 0.969 | S. cerevisiae deletion strains, locus YBR136W, strain MEC1, stronger effect = lower value 0.969 | S. cerevisiae deletion strains, locus YBR160W, strain CDC28, stronger effect = lower value 0.959 | S. cerevisiae deletion strains, locus YDL017W, strain CDC7, stronger effect = lower value 0.973 | S. cerevisiae deletion strains, locus YDL028C, strain MPS1, stronger effect = lower value 0.946 | [6] 0.969 | S. cerevisiae deletion strains, locus YDL108W, strain KIN28, stronger effect = lower value 0.968 | S. cerevisiae deletion strains, locus YDL132W, strain cdc53, stronger effect = lower value 0.973 | S. cerevisiae deletion strains, locus YDL214C, strain PRR2, stronger effect = lower value 0.908 | S. cerevisiae deletion strains, locus YDR052C, strain DBF4, stronger effect = lower value 0.983 | S. cerevisiae deletion strains, locus YDR054C, strain cdc34, stronger effect = lower value 0.968 | S. cerevisiae deletion strains, locus YDR226W, strain ADK1, stronger effect = lower value 0.962 | S. cerevisiae deletion strains, locus YDR477W, strain SNF1, stronger effect = lower value 0.908 | S. cerevisiae deletion strains, locus YER123W, strain YCK3, stronger effect = lower value 0.896 | S. cerevisiae deletion strains, locus YER133W, strain GLC7, stronger effect = lower value 0.924 | S. cerevisiae deletion strains, locus YFL009W, strain cdc4, stronger effect = lower value 0.952 | S. cerevisiae deletion strains, locus YFL029C, strain CAK1, stronger effect = lower value 0.967 | S. cerevisiae deletion strains, locus YFR003C, strain YPI1, stronger effect = lower value 0.976 | S. cerevisiae deletion strains, locus YFR019W, strain FAB1, stronger effect = lower value 0.944 | S. cerevisiae deletion strains, locus YFR028C, strain CDC14, stronger effect = lower value 0.968 | S. cerevisiae deletion strains, locus YGR040W, strain KSS1, stronger effect = lower value 0.897 | S. cerevisiae deletion strains, locus YGR052W, strain FMP48, stronger effect = lower value 0.947 | S. cerevisiae deletion strains, locus YGR092W, strain DBF2, stronger effect = lower value 0.855 | S. cerevisiae deletion strains, locus YHR079C, strain IRE1, stronger effect = lower value 0.822 | S. cerevisiae deletion strains, locus YHR082C, strain KSP1, stronger effect = lower value 0.901 | S. cerevisiae deletion strains, locus YHR205W, strain SCH9, stronger effect = lower value 0.828 | S. cerevisiae deletion strains, locus YIL147C, strain SLN1, stronger effect = lower value 0.951 | S. cerevisiae deletion strains, locus YJL095W, strain BCK1, stronger effect = lower value 0.837 | S. cerevisiae deletion strains, locus YJL128C, strain PBS2, stronger effect = lower value 0.922 | S. cerevisiae deletion strains, locus YJL157C, strain FAR1, stronger effect = lower value 0.933 | S. cerevisiae deletion strains, locus YJR016C, strain ILV3, stronger effect = lower value 0.975 | S. cerevisiae deletion strains, locus YJR066W, strain TOR1 (second series), stronger effect = lower value 0.912 | S. cerevisiae deletion strains, locus YJR066W, strain TOR1, stronger effect = lower value 0.843 | S. cerevisiae deletion strains, locus YKL048C, strain ELM1, stronger effect = lower value 0.928 | S. cerevisiae deletion strains, locus YKL067W, strain YNK1, stronger effect = lower value 0.916 | S. cerevisiae deletion strains, locus YKL101W, strain HSL1, stronger effect = lower value 0.884 | S. cerevisiae deletion strains, locus YKL193C, strain SDS22, stronger effect = lower value 0.969 | S. cerevisiae deletion strains, locus YKL203C, strain TOR2, stronger effect = lower value 0.981 | S. cerevisiae deletion strains, locus YLR133W, strain CKI1, stronger effect = lower value 0.921 | S. cerevisiae deletion strains, locus YLR403W, strain SFP1, stronger effect = lower value 0.905 | S. cerevisiae deletion strains, locus YML070W, strain DAK1, stronger effect = lower value 0.898 | S. cerevisiae deletion strains, locus YMR001C, strain CDC5, stronger effect = lower value 0.944 | S. cerevisiae deletion strains, locus YMR205C, strain PFK2 (second series), stronger effect = lower value 0.934 | S. cerevisiae deletion strains, locus YMR277W, strain FCP1, stronger effect = lower value 0.943 | S. cerevisiae deletion strains, locus YNL006W, strain LST8, stronger effect = lower value 0.965 | S. cerevisiae deletion strains, locus YNL020C, strain ARK1, stronger effect = lower value 0.921 | S. cerevisiae deletion strains, locus YNL161W, strain CBK1, stronger effect = lower value 0.972 | S. cerevisiae deletion strains, locus YNL183C, strain NPR1, stronger effect = lower value 0.942 | S. cerevisiae deletion strains, locus YNL207W, strain RIO2, stronger effect = lower value 0.974 | S. cerevisiae deletion strains, locus YNL222W, strain SSU72, stronger effect = lower value 0.949 | S. cerevisiae deletion strains, locus YNL307C, strain MCK1 (second series), stronger effect = lower value 0.881 | S. cerevisiae deletion strains, locus YOL078W, strain AVO1, stronger effect = lower value 0.974 | S. cerevisiae deletion strains, locus YOL136C, strain PFK27, stronger effect = lower value 0.88 | S. cerevisiae deletion strains, locus YOR061W, strain CKA2, stronger effect = lower value 0.918 | S. cerevisiae deletion strains, locus YOR119C, strain RIO1, stronger effect = lower value 0.932 | S. cerevisiae deletion strains, locus YOR231W, strain MKK1, stronger effect = lower value 0.823 | S. cerevisiae deletion strains, locus YOR329C, strain SCD5, stronger effect = lower value 0.977 | S. cerevisiae deletion strains, locus YPL031C, strain PHO85, stronger effect = lower value 0.891 | S. cerevisiae deletion strains, locus YPL153C, strain RAD53, stronger effect = lower value 0.91 | S. cerevisiae deletion strains, locus YPL204W, strain HRR25, stronger effect = lower value 0.899 | S. cerevisiae deletion strains, locus YPL209C, strain IPL1, stronger effect = lower value 0.974 | S. cerevisiae deletion strains, locus YPR025C, strain CCL1, stronger effect = lower value 0.981 | S. cerevisiae deletion strains, locus YPR106W, strain ISR1, stronger effect = lower value 0.958 | S. cerevisiae deletion strains, locus YPR111W, strain DBF20, stronger effect = lower value 0.94 | S. cerevisiae deletion strains, strain NNK1, stronger effect = lower value 0.962 | S. cerevisiae deletion strains, strain TSCII, stronger effect = lower value 0.96
